Sampled rows, rich in hits. Any-hit rate of the full collection: about 4.8%.
hgDAF12 agonist: hgDAF-12 agonism, primary luciferase screen; HEK293 GAL4-hgDAF12 UAS-luciferase reporter, agonist luminescence; normalized to butyrate control; activation, % at 6.8 µM; 370,000 compounds, 1.8% hits; AID 687014;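 active = activation above a cutoff set at the mean of all screened compounds plus 3 SD, cut at about 10% in these data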
DAX1 inh-1: DAX1 (NR0B1) inhibition, primary screen; HEK293T StAR-luciferase reporter, SF-1/DAX-1 repression relief; inhibition, % at 6.8 µM; 370,000 compounds, 1.1% hits; AID 652010;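 active = inhibition above the mean over all tested compounds plus 3 SD, cut at about 3.6% in these data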;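 note: higher inhibition means more luminescence from relief of DAX-1 repression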
Rev-erbA mod: modulators of human Rev-erb alpha DNA binding | P20393 | Rev-erbα–FITC-DNA binding, fluorescence polarization, 90 min | activity, % at 10 µM | 370,000 compounds, 0.79% hits;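 active = activity above about 14%, limit read from the data; passing the limit was not always enough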
DAX1 inh-2: inhibits human nuclear receptor DAX1; inhibition, % at 6.75 µM; P51843; HEK293 Gal4-DAX1 luciferase reporter, luminescence; 340,000 compounds, 0.99% hits;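 active = inhibition above the mean over all tested compounds plus 3 SD, cut at about 4.2% in these data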;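 note: inhibition shows as a rise in luminescence from relieved DAX1 repression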
Target sequence (P51843 207-470 limits assumed): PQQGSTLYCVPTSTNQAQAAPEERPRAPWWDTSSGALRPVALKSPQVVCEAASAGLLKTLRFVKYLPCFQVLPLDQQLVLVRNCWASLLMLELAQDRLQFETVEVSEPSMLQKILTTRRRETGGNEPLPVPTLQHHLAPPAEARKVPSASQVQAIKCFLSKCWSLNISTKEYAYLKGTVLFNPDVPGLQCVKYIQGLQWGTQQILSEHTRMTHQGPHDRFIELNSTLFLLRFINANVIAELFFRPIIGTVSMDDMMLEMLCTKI
ssDAF12 agonist: S. stercoralis DAF-12 activation, primary screen | 370,000 compounds, 1% hits | HEK293 ssDAF-12/GRIP1 lit1-tk-luc reporter, luminescence; % of 3 µM dafachronic acid response | activation, % at 6.8 µM | AID 652126;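 active = activation above the mean over all tested compounds plus 3 SD, cut at about 0.9% in these data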
hcDAF12 agonist: activates DAF-12 receptor from parasite H. contortus. HEK293 hcDAF-12 lit1-tk-luc reporter, luminescence; 0% DMSO, 100% Δ7-dafachronic acid. activation, % at 6.8 µM. 370,000 compounds, 1.4% hits. AID 652067;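 active = activation above the mean of all tested compounds plus 3 SD, cut at about 5.5% in these data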
hgDAF12 ag: hgDAF-12 agonism, confirmation assay. shares compounds with hgDAF12 agonist. HEK293 GAL4-hgDAF12 luciferase reporter, agonist mode; percent of butyrate response. activation, % at 6.8 µM. 3,300 compounds, 80% hits. AID 743050;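 active = mean activation over triplicate wells above the hit cutoff derived from the earlier primary screen, cut at about 11% in these data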
LXR ag 2: counter-screen for DAF-12 agonists: agonists of human LXR-beta | 3,300 tested, under 10 active | shares compounds with hgDAF12 agonist | AID 743051 | HEK293 Gal4-LXR luciferase reporter, 24 h | activation, % at 6.8 µM;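 active = mean activation of the triplicate above a set limit carried over from the primary screen, none filed active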
Target sequence (P55055 whole entry, looked up, the tested form may be a part): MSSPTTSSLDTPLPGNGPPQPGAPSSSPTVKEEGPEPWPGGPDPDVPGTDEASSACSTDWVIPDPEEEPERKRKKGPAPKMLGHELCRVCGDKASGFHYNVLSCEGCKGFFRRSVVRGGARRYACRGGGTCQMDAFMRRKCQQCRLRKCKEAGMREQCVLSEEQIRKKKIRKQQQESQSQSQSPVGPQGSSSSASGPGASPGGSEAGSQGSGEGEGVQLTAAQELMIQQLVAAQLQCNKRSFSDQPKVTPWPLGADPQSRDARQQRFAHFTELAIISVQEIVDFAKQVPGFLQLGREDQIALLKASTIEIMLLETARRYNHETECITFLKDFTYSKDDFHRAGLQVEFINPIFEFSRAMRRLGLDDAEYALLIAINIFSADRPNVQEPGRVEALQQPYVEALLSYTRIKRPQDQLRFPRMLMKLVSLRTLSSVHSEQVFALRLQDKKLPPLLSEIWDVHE
Each line names hits and unclear results; the compound was inactive in the other large screens (follow-up assays come after a bar, where shown).

N#Cc1ccc(Nc2nc(-c3ccccc3)cs2)cc1	hgDAF12 agonist 18 (no result: DAX1 inh-2) | hgDAF12 ag 16 | LXR ag 2 inactive
O=C(Nc1ccccc1)c1ccccc1O	none
C/C(=N/NC(=O)c1ccoc1C)c1ccc(N2CCOCC2)cc1	hgDAF12 agonist 19, DAX1 inh-1 3.7 | hgDAF12 ag inactive | LXR ag 2 inactive
C=CCn1c(SCC(N)=O)nc2scc(-c3ccc(C)o3)c2c1=O	hgDAF12 agonist 20, hcDAF12 agonist 5.6 | hgDAF12 ag 17 | LXR ag 2 inactive
c1cnc2ccc(-c3ccc4ncccc4c3)cc2c1	hgDAF12 agonist 14, DAX1 inh-1 3.8 | hgDAF12 ag 17 | LXR ag 2 inactive
CCNC(=S)N1CCN(c2nc(-c3cccc(OC)c3)cs2)CC1	none
C[C@@H]1CCCN1c1cccc2c1S(=O)(=O)N(C1CC1)CCCO2	none (no result: DAX1 inh-2)
CC1SC(C)C(=O)N(CC(=O)Nc2ccc3c(c2)OCO3)C1=O (stereo not drawn)	hgDAF12 agonist 14 | hgDAF12 ag inactive | LXR ag 2 inactive
N#Cc1c(NC(=O)c2ccccc2)sc2c1CCC2	hgDAF12 agonist 16, hcDAF12 agonist 5.7 | hgDAF12 ag 23 | LXR ag 2 inactive
CCOC(=O)C1=CCN(S(=O)(=O)c2ccc(Br)cc2)C1c1cccc(Cl)c1 (stereo not drawn)	none (no result: DAX1 inh-2)
Cc1cccc(OCCCC(=O)Nc2nc3ccccc3[nH]2)c1	hgDAF12 agonist 14 | hgDAF12 ag inactive | LXR ag 2 inactive
c1ccc(CCSc2nccn2-c2ccccc2)cc1	hgDAF12 agonist 14, hcDAF12 agonist 5.8 | hgDAF12 ag 14 | LXR ag 2 inactive
CCCC(=O)Nc1ccc(C)c(O)c1	none
CC(C)OC(=O)c1ccc(NC(=O)c2ccccc2)cc1	none
O=C(CCc1nnc(Cc2c[nH]c3ccccc23)o1)NC1CCCC1	none
CC(C)(C)NC(=O)CSc1nnc(-c2ccncc2)n1Cc1ccccc1	hgDAF12 agonist 14 | hgDAF12 ag inactive | LXR ag 2 inactive
Clc1ccc2nc(CSCc3ccccc3)cn2c1	hgDAF12 agonist 19, DAX1 inh-1 4.0, ssDAF12 agonist 0.9 | hgDAF12 ag 14 | LXR ag 2 inactive
CCOC(=O)c1oc2ccccc2c1NC(=O)COc1ccc(F)cc1	none (no result: hgDAF12 agonist, DAX1 inh-1, ssDAF12 agonist, hcDAF12 agonist)
COc1ccc(C(=O)C2(C(=O)NCCO)CC(c3ccccn3)=NO2)cc1 (stereo not drawn)	none (no result: DAX1 inh-2)
O=C(c1cc(-c2ccc(O)cc2)on1)N1CCCC1	hgDAF12 agonist 15 | hgDAF12 ag 13 | LXR ag 2 inactive
COc1ccc(C(C)(C)C)cc1NC(=O)c1ccoc1C	none
C/C(=N/NC(=O)c1ccoc1C)c1ccc(NC(=O)c2ccncc2)cc1	hgDAF12 agonist 17, DAX1 inh-1 3.8, ssDAF12 agonist 1.3, hcDAF12 agonist 6.4 | hgDAF12 ag inactive | LXR ag 2 inactive
O=C(COc1ccc2c(c1)oc(=O)c1ccccc12)N[C@@H](Cc1c[nH]c2ccccc12)C(=O)O	none
CCOC(=O)c1c(C)oc2c1c1c(c3ccccc32)OCN(Cc2cccnc2)C1	none (no result: hgDAF12 agonist, DAX1 inh-1, Rev-erbA mod, ssDAF12 agonist, hcDAF12 agonist)
Cc1cccc(Cn2cc(COC(=O)NCCc3ccccc3)nn2)c1	none (no result: DAX1 inh-2)
Nc1ccc2c(c1)Cc1cc(N)c(Cl)cc1-2	hgDAF12 agonist 15 | hgDAF12 ag 12 | LXR ag 2 inactive
CCn1c(=N)n(CC(O)c2ccco2)c2ccccc21 (stereo not drawn)	none
O=C(Nc1nc2ccccc2s1)Nc1ccc(F)cc1F	hgDAF12 agonist 14 | hgDAF12 ag 15 | LXR ag 2 inactive
O[C@H](COc1cccc(Cl)c1)CN1CCC(C(O)(c2ccccc2)c2ccccc2)CC1	none (no result: DAX1 inh-2)
COc1ccc(N2C(=O)c3n[nH]c(C)c3C2c2ccccc2)cc1 (stereo not drawn)	none (no result: DAX1 inh-2)
CN1/C(=C\C=C2/SC(=S)N(CC(=O)O)C2=O)C(C)(C)c2ccccc21	none
COc1ccc(-c2nc(CN3CCN(Cc4ccccc4)CC3)c(C)o2)cc1	none
COc1cc(F)cc(-c2ccc3c(c2)c(-c2cccs2)c(-c2cc(OC)cc(OC)c2)n3C)c1	none
O=C(O)c1cc(N/N=C/C=C/c2ccccc2[N+](=O)[O-])ccc1Cl	hgDAF12 agonist 13 | hgDAF12 ag inactive | LXR ag 2 inactive
O=C(c1cc(-c2ccccc2)on1)N1CCCCCC1	hgDAF12 agonist 13 | hgDAF12 ag 15 | LXR ag 2 inactive
COc1ccc(OC)c(C=C2CCc3ccccc3C2=O)c1	hgDAF12 agonist 14 (no result: DAX1 inh-2) | hgDAF12 ag inactive | LXR ag 2 inactive
CSCCNC(=O)c1ccc(C(C)(C)C)cc1	hgDAF12 agonist 16, ssDAF12 agonist 1.1 | hgDAF12 ag 16 | LXR ag 2 inactive
CC[n+]1c(/C=C2\Sc3ccccc3N2C)ccc2cccc(C)c21	none (no result: Rev-erbA mod)
COC(=O)C1=C(C)N(Cc2ccc(Br)cc2)C(=S)NC1c1cccc(F)c1 (stereo not drawn)	none (no result: DAX1 inh-2)
Cc1ccc2nc(-c3ccc(NC(=O)COCC(=O)O)cc3)sc2c1	hgDAF12 agonist 16 | hgDAF12 ag 11 | LXR ag 2 inactive
O=C(NCc1ccc(F)cc1)c1cnn2ccccc12	hgDAF12 agonist 16 | hgDAF12 ag 13 | LXR ag 2 inactive
CN(C)C=Nc1ncc2c([nH]c3ccccc32)c1C#N	hgDAF12 agonist 22 | hgDAF12 ag inactive | LXR ag 2 inactive
COc1cc(O)cc2cc3c(c(O)c12)C(=O)CC(C)(O)O3 (stereo not drawn)	hgDAF12 agonist 15 | hgDAF12 ag inactive | LXR ag 2 inactive
O=C(NC(=S)Nc1ccc2c(c1)OCCO2)c1cccc(Br)c1	hgDAF12 agonist 14 | hgDAF12 ag 19 | LXR ag 2 inactive
Cc1c(OCC(=O)Nc2cccnc2)ccc2c3c(c(=O)oc12)CCC3	none
CSc1cccc(NC(=O)c2cnn3ccccc23)c1	hgDAF12 agonist 18, ssDAF12 agonist 1.7 | hgDAF12 ag 20 | LXR ag 2 inactive
Cc1ccc(C(=O)N/C(=C\c2cn(C)c3ccccc23)C(=O)NCCCN2CCOCC2)cc1	none
Cc1cc(C(=O)NCCc2ccccc2)ccc1[N+](=O)[O-]	hgDAF12 agonist 13 | hgDAF12 ag 12 | LXR ag 2 inactive
COC(=O)Cc1nnn2c1[C@H](C)[C@@H](OC)c1ccc(C(F)(F)F)cc1-2	none (no result: DAX1 inh-2)
O=C(NCc1ccccc1)/C(=C\c1ccc([N+](=O)[O-])cc1)NC(=O)c1ccco1	none
CCCC(=O)O[C@]1(C(=O)CO)CCC2[C@@H]3CCC4=CC(=O)CC[C@]4(C)C3[C@@H](O)C[C@@]21C (stereo partly drawn)	none (no result: hgDAF12 agonist, DAX1 inh-1, DAX1 inh-2, ssDAF12 agonist, hcDAF12 agonist)
CCOc1ccc(-n2c(SCC(=O)NN=Cc3ccc(C(=O)O)cc3)nnc2-c2cccnc2)cc1	none (no result: DAX1 inh-2)
